SMILES strings stand for the structures. Where “and” joins values, the source holds several entries; their conditions need not be identical. Equal entries are not always repeated. About 1,100 (6.5%) of roughly 17,000 compounds were called active. The sample holds actives, similar compounds and a random draw of the others, so the mix is not that of the screen.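 The calls were made as follows: active = z-score of -3 or lower, meaning strong loss of probe binding signal; inactive = the rest.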 Some structures have more than one record in an assay (separate samples or runs), and their calls can disagree.

The target in this assay is Insulin-degrading enzyme (Homo sapiens) (UniProt P14735). Put plainly: exo-site inhibitors of human IDE, primary screen, biochemical, fluorescence anisotropy, probe displacement (AID 1259349).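 Also: His-tagged human IDE residues 42-1019 made in E. coli with 30 nM FL-6b probe.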 The conditions noted are these: purified IDE, FL-6b probe fluorescence polarization; at 20 µM; stronger effect = lower value.
Sequence of Insulin-degrading enzyme (Homo sapiens) (P14735 42-1019 limits assumed): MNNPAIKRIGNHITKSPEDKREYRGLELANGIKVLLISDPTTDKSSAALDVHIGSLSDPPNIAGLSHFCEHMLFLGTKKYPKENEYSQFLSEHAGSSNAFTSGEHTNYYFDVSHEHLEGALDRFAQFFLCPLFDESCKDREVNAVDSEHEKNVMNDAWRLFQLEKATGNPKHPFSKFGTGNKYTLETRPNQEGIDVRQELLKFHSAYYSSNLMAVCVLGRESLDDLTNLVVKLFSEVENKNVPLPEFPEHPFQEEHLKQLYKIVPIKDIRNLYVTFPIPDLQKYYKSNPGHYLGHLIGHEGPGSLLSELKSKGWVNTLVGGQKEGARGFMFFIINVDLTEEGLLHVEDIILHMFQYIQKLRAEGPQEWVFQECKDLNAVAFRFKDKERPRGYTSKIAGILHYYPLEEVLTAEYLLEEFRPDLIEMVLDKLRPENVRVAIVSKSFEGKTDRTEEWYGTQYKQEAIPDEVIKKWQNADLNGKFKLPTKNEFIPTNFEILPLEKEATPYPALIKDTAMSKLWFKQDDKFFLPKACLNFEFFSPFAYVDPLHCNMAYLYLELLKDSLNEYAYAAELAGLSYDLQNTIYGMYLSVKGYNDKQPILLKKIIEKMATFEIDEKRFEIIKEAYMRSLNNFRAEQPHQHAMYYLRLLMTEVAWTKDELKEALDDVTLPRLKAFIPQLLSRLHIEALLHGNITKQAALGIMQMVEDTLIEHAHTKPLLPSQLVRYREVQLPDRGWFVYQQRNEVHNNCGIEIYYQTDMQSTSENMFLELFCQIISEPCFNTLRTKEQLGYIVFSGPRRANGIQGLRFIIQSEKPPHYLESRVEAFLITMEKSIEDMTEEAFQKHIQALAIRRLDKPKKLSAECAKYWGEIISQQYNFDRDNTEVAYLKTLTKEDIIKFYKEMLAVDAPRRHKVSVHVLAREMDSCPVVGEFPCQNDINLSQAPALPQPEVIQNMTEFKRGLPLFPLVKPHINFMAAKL
As for `O=C(CN1CCOCC1)N1C[C@@H]2N[C@H](C1)C2c1ccc(-c2ccncc2)cc1` (stereo not given in full), the z-score is 0.193 (inactive).

For the molecule `CO[C@@H]1CN(C)C(=O)c2ccc(NS(=O)(=O)c3c(C)noc3C)cc2OC[C@H](C)NC[C@@H]1C`, the z-score is 1.77 (inactive).

For the molecule `O=C(Cc1cccnc1)N1CC(=O)N2[C@H](CO)[C@@H](c3ccc(/C=C/c4ccccc4)cc3)[C@H]2C1`, the z-score was -1.1 (inactive). For `CN(C)C(=O)c1ccc(-c2ccc(C3[C@@H]4CN(C(=O)Nc5ccccc5)C[C@H]3N4)cc2)cc1` (stereo not given in full), the z-score is 0.753 (inactive). With `COc1ccccc1-c1ccc([C@@H]2[C@@H](CO)N3CCCCN(S(=O)(=O)c4cn(C)cn4)C[C@H]23)cc1`, the z-score is -2.23 (inactive). Regarding `CS(=O)(=O)N1CCCCN2[C@@H](CO)[C@@H](c3ccc(Br)cc3)[C@@H]2C1`, the z-score was -1.86 (inactive). With `CCCC#Cc1ccc([C@H]2[C@@H](CO)N(C(=O)C3CC3)[C@H]2C#N)cc1`, the z-score is 0.0113 (inactive). In the case of `OC[C@H]1[C@H](c2ccc(-c3cccnc3)cc2)[C@H]2CN(Cc3ccccn3)CCCCN21`, the z-score is -3.14 (active). Turning to `CC(=O)N1CCCCN2[C@H](C1)[C@@H](c1ccc(-c3ccc(F)cc3)cc1)[C@@H]2CO`, the z-score is 0.352 (inactive).

With `C[C@@H]1CN([C@H](C)CO)C(=O)c2c(c3ccccc3n2C)-c2ccccc2CO[C@H]1CN(C)C(=O)[C@@H](Cc1ccccc1)N(C)C`, the z-score is -1.45 (inactive). With `CS(=O)(=O)Nc1ccc2c(c1)[C@@H]1C[C@H](CC(=O)NCc3cc(F)ccc3F)O[C@@H](CO)[C@@H]1O2` the figure was -0.994 (inactive). Take `COc1ccc(S(=O)(=O)N2CCCCN3[C@@H](CO)[C@@H](c4ccc(C#CCC(C)C)cc4)[C@@H]3C2)cc1`: the z-score is 4 (inactive). With `O=C(c1cnccn1)N1CC(=O)N2[C@H](C1)[C@H](c1ccc(/C=C/c3ccccc3)cc1)[C@@H]2CO` the figure was -7.53 (active); with `COc1ccc(-c2ccc(C3[C@@H]4CN(S(=O)(=O)c5cn(C)cn5)C[C@H]3N4)cc2)cc1` (stereo not given in full), 2.29 (inactive); with `O=C1C[C@@H](c2ccccc2)C(=O)N[C@H](c2ccc(F)cc2)C/C=C\CCN1`, 1 (inactive). With `OC[C@@H]1[C@H](c2ccc(C#Cc3ccccc3)cc2)[C@@H]2CN(Cc3cncnc3)CCCCN12` the figure was -3.14 (active); with `O=C(C1CCCCC1)N1CC(=O)N2[C@H](CO)[C@H](c3ccc(Br)cc3)[C@H]2C1`, 2.21 (inactive); with `O=C(C1CCC1)N1CC(=O)N2[C@H](C1)[C@@H](c1ccc(-c3ccccc3F)cc1)[C@@H]2CO`, -10.1 (active).

Turning to `OC[C@@H]1[C@@H](c2ccc(C#CC3(O)CCCC3)cc2)[C@@H]2CN(Cc3cncnc3)CCCCN12`, the z-score is 0.144 (inactive). Take `CC(C)C#Cc1ccc([C@H]2[C@@H](C#N)N(C(=O)CN(C)C)[C@H]2CO)cc1`: the z-score is 0.732 (inactive). As for `O=C(CN1CCOCC1)N1CC(=O)N2[C@H](C1)[C@H](c1ccc(/C=C/c3ccccc3)cc1)[C@@H]2CO`, the z-score was -5.55 (active).

`CC(=O)N1CC2(C1)[C@H](c1ccccc1)[C@@H](CO)N2C(=O)Cc1ccccc1`: the z-score was -0.887 (inactive). On to `CCCNC(=O)N1[C@H](C#N)[C@@H](c2ccc(C3=CCCC3)cc2)[C@H]1CO`, for which the z-score is 0.0932 (inactive). As for `COc1ccc2c3c([nH]c2c1)[C@@H](CO)N(C(=O)C1CC1)CC31CCN(C(=O)c2ccncc2)CC1`, the z-score is 1.3 (inactive).

On to `O=C(c1ccncc1)N1CC(=O)N2[C@H](CO)[C@H](c3ccc(-c4ccccc4F)cc3)[C@@H]2C1`, for which the z-score is 0.944 (inactive). `COc1cccc(S(=O)(=O)N2[C@@H]3CNC[C@H]2C3c2ccc(-c3ccccc3OC)cc2)c1` (stereo not given in full): the z-score was -0.496 (inactive) and -4.13 (active). The same measure for `Cn1cnc(S(=O)(=O)N2C[C@@H]3N[C@H](C2)C3c2ccc(-c3ccccc3F)cc2)c1` (stereo not given in full): 0.547 (inactive) and 0.421 (inactive); for `CN(C)C(=O)c1cccc(-c2ccc(C3[C@@H]4CN(S(=O)(=O)c5ccc(F)cc5)C[C@H]3N4)cc2)c1` (stereo not given in full): 4.34 (inactive) and 3.12 (inactive); for `O=C(C1CCC1)N1CCCCN2[C@H](CO)[C@H](c3ccc(-c4ccncc4)cc3)[C@@H]2C1`: -0.182 (inactive). With `N#Cc1ccc(-c2ccc([C@H]3[C@H](CO)N4C(=O)CN(C(=O)Cc5ccccc5)C[C@@H]34)cc2)cc1`, the z-score is 1.44 (inactive). As for `CNC[C@H]1OCCCC[C@@H](C)Oc2ccc(NS(=O)(=O)c3ccc(F)cc3)cc2C(=O)N([C@H](C)CO)C[C@H]1C`, the z-score is 0.482 (inactive).

In the case of `O=C(C1CCCC1)N1CC(=O)N2[C@H](CO)[C@H](c3ccc(Br)cc3)[C@H]2C1`, the z-score is 3.78 (inactive). With `COc1ccc2c3c([nH]c2c1)[C@@H](CO)N(Cc1cc(F)ccc1F)CC31CN(C(=O)C2CCC2)C1` the figure was -1.31 (inactive). The same measure for `CC(C)NC(=O)N1[C@H](C#N)[C@@H](c2ccc(-c3ccc(F)cc3)cc2)[C@H]1CO`: 2.54 (inactive); for `Cc1ccc(-c2ccc([C@H]3[C@H]4CN(S(=O)(=O)c5cccc(F)c5)CC(=O)N4[C@H]3CO)cc2)cc1`: 1.96 (inactive); for `N#C[C@@H]1[C@H](c2ccccc2-c2ccccc2F)[C@@H](CO)N1C(=O)C1CCOCC1`: 3.52 (inactive). With `COc1ccccc1-c1ccc2c(c1)O[C@@H](CN(C)CC1CCOCC1)[C@H](C)CN([C@@H](C)CO)S2(=O)=O` the figure was -0.56 (inactive); with `CCCC#Cc1ccc([C@H]2[C@@H](CO)N3CCCCN(S(=O)(=O)CC)C[C@H]23)cc1`, 3.29 (inactive); with `CN(C)C(=O)c1cccc(-c2ccc(C3[C@H]4CNC[C@@H]3N4C(=O)Nc3ccccc3F)cc2)c1` (stereo not given in full), 1.08 (inactive) and 3.82 (inactive).

Regarding `O=C(C[C@@H]1C=C[C@@H](NC(=O)c2ccc3c(c2)OCO3)[C@H](CO)O1)NC1Cc2ccccc2C1`, the z-score is 0.748 (inactive). The same measure for `CC(C)NC(=O)N1CCCCN2[C@@H](CO)[C@@H](c3ccc(C#Cc4ccccc4)cc3)[C@@H]2C1`: -8.05 (active); for `COc1cccc(S(=O)(=O)N2CCCCN3[C@H](C2)[C@@H](c2ccc(C4=CCCCC4)cc2)[C@@H]3CO)c1`: 2.68 (inactive). For the molecule `CCC(=O)N1CC[C@H]2[C@@H]1c1cc(-c3ccc(C#N)cc3)ccc1N(C)[C@H]2CO`, the z-score is -0.903 (inactive). The same measure for `OC[C@H]1[C@H](c2ccc(-c3cccc(F)c3)cc2)[C@@H]2CN(Cc3cncnc3)CCCCN12`: 0.665 (inactive); for `COc1cccc(-c2ccc([C@@H]3[C@@H](C#N)N(C(=O)c4ccccn4)[C@H]3CO)cc2)c1`: -4.27 (active); for `COc1cccc(-c2ccc([C@H]3[C@H]4CN(C(=O)NC(C)C)CC(=O)N4[C@H]3CO)cc2)c1`: -10.1 (active). The same measure for `COCC(=O)N1CCCCN2[C@H](CO)[C@@H](c3ccc(-c4ccc(OC)cc4)cc3)[C@@H]2C1`: -2.67 (inactive); for `C[C@@H]1COCc2cn(nn2)CC[C@H](C)C(=O)N1`: 0.508 (inactive); for `N#C[C@H]1[C@H](c2ccccc2-c2ccc(F)cc2)[C@H](CO)N1C(=O)Cc1ccncc1`: 2.04 (inactive). The same measure for `OC[C@H]1[C@H](c2ccc(-c3ccccc3F)cc2)[C@H]2CN(Cc3cncnc3)CCCCN21`: -3.23 (active).

The record behind these values is PubChem BioAssay AID1259349 (Broad Institute, 2017).
